Source: PubChem
A selection: hits, their analogues and other compounds. The true share with any hit is near 3.5%.
Anthrax LF prot = inhibitors of Bacillus anthracis lethal factor protease; P15917; multiplex microsphere protease cleavage assay, LF; inhibition, % at 10 µM; hit rate 0.12% among 360,000; AID 588501; also: plate controls were buffer without enzyme for full effect and enzyme alone for no effect
Target sequence (P15917 whole entry, looked up): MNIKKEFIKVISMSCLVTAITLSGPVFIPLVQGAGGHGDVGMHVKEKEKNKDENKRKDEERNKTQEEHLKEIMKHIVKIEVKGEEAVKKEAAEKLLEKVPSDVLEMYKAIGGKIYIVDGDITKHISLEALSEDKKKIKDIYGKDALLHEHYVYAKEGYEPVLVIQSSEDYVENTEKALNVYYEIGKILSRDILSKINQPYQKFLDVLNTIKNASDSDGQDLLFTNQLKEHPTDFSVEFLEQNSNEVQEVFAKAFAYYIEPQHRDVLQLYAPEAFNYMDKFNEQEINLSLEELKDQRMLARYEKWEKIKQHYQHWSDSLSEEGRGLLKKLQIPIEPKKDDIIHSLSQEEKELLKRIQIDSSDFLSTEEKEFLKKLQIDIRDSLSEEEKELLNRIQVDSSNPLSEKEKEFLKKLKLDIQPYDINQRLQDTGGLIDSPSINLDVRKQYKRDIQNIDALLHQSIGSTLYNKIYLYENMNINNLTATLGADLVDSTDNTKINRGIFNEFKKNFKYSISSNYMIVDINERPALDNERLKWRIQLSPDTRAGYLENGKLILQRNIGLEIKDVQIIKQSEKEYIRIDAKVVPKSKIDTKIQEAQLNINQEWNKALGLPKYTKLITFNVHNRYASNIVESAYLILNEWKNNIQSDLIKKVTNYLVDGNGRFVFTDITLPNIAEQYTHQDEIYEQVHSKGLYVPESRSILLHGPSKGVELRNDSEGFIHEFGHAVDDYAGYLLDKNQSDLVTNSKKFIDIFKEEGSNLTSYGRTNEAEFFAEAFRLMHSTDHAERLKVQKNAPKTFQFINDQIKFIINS
BoNT F protease = blocks Botulinum neurotoxin F light chain protease; Multiplex microsphere protease cleavage assay, flow cytometry; inhibition, % at 10 µM; hit rate 0.22% among 360,000; in the data active = inhibition above about 35%, passing the limit was not always enough; inconclusive = no clear call, values can overlap the other calls; also: plate controls were buffer without enzyme for full effect and enzyme alone for no effect
BoNT-A LC inh2 = inhibitors of Botulinum neurotoxin A light chain protease; multiplex microsphere protease substrate cleavage, flow cytometry; AID 588499; inhibition, % at 10 µM; hit rate 0.17% among 360,000; also: plate controls were buffer without enzyme for full effect and enzyme alone for no effect
Bead autofluor = counter-screen for toxin protease inhibitors: compound fluorescence; hit rate 3.1% among 360,000; compound autofluorescence counterscreen, microsphere flow cytometry; active compounds read high; AID 624483; fluorescence intensity (no concentration beside the values); in the data active = fluorescence intensity above about 16000; inconclusive = no clear call, values can overlap the other calls
* marks the source's active call; other numbers are inactive results; ? = inconclusive. Rule as the data show it, unless noted: active = inhibition above about 30%; inconclusive = no clear call, values can overlap the other calls; inactive = below that.

SMILES | Anthrax LF prot | BoNT F protease | BoNT-A LC inh2 | Bead autofluor
COc1ccc(CN2CC(C(=O)NCCc3ccc(C)cc3)CC2=O)cc1 (stereo not drawn) | -1 | 2 | 1 | 20337*
COc1cccc(C(=O)NCCS(=O)(=O)N(C)Cc2ccccc2)c1 | 6 | -12 | -2 | 5233
CCCCNC1c2ccccc2C(=O)N1Cc1ccccc1 (stereo not drawn) | 24 | 21 | 1 | 3399
O=c1[nH]c2cc3c(cc2cc1C(c1nnnn1CC1CCCO1)N1CCCCCC1)OCCO3 (stereo not drawn) | 1 | -6 | -4 | 22706*
CC1CCCCN1S(=O)(=O)c1ccc(NC(=O)c2ccco2)cc1 (stereo not drawn) | -1 | -3 | ? | 20490*
CCOC(=O)CNC(=O)COc1coc(CN2CCN(c3ccccc3F)CC2)cc1=O | 0 | 1 | 38* | 6143
Cn1c(=O)cc(OCCCC(=O)NCCN2CCN(c3ccccc3F)CC2)c2ccccc21 | -3 | -13 | 0 | 5817
Cc1cc(=O)oc2cc(OC(=O)CCN3C(=O)c4ccccc4C3=O)ccc12 | -4 | 2 | 2 | 22230*
O=C1C(C=NCCCN2CCCC2=O)=C(O)c2ccccc21 | -2 | 0 | 1 | 19393*
FC(F)(F)c1cc(-c2ccco2)nc(N2CCN(c3ccccc3)CC2)n1 | -4 | -7 | -6 | 25233*
COc1ccc(OCc2n[nH]c(=S)n2-c2ccc(C)cc2)cc1 | -2 | 1 | 1 | 2240
CC(C)c1ccccc1NC(=O)c1cnccn1 | -2 | -5 | ? | 25411*
O=C(Nc1ccc2c(c1)OCCO2)c1c[nH]c(=O)n(-c2ccc(F)c(Cl)c2)c1=O | -1 | -2 | -4 | 6969
CCc1c(C)n2nc(C)cc2[nH]c1=O | -3 | 1 | 2 | 22318*
CN(c1cccc(Cl)c1)S(=O)(=O)c1cccc(C(=O)NN2CCOCC2)c1 | 2 | 0 | 2 | 8844
CC(C)CC(=O)c1c(O)c(C=O)c(O)c2c1O[C@@]1(C)[C@@H](C2)C[C@H]2C[C@@H]1C2(C)C | -4 | -4 | 0 | 3009
Cn1c(SCC(=O)N2CCCC2)nnc1-c1ccc(S(=O)(=O)N2CCCC2)cc1 | -1 | 0 | 0 | 10121
CSc1c(C#N)c(N)c(C#N)c2c1COC(C)(C)C2 | 0 | 5 | 2 | 21535*
N#CC1C(=N)Cc2ccccc2-c2ccccc21 (stereo not drawn) | -2 | 0 | 0 | 4279
COc1cc(-c2nn3c(COc4ccccc4)nnc3s2)cc(OC)c1OC | 2 | 1 | -1 | 23486*
CC(Sc1n[nH]c(N)n1)C(=O)Nc1cccc2ccccc12 (stereo not drawn) | -4 | -4 | 0 | 2998
CCCCOCCCNC(=O)N[C@H](C(=O)O)C(C)CC (stereo partly drawn) | -2 | -5 | -1 | 4597
CC(C)(C)NC(=O)CSc1n[nH]c(=O)n1-c1ccccc1 | -3 | -2 | -2 | 20863*
COc1ccc(C(=O)Nc2ccc3nc(C)c(C)nc3c2)cc1 | 11 | 6 | 0 | 3841
CCOC(=O)CCS(=O)(=O)c1nc(-c2ccccc2)cc(C(F)(F)F)n1 | -2 | 0 | -1 | 2373
SMILES | Anthrax LF prot | BoNT F protease | BoNT-A LC inh2 | Bead autofluor
CC(=NNC(=S)SCc1ccccc1)c1ccccn1 | 57* | 83* | 42* | 3593
O=C(Nc1cccc(C(F)(F)F)c1)c1ccc2nc(-c3ccco3)c(-c3ccco3)nc2c1 | 28 | -7 | 63* | 3371
C/C(=C\C(=O)c1ccc(C)o1)Nc1ccc2c(c1)OCO2 | -12 | -12 | -2 | 23606*
Nc1c(-c2ccccc2)n[nH]c1-c1ccccc1 | -2 | -5 | ? | 23500*
CCc1ccccc1NC(=O)c1cnccn1 | 0 | -4 | -2 | 21346*
COC(=O)C1CCCN1S(=O)(=O)c1ccccc1NC(=O)c1cc(OC)c(OC)c(OC)c1 (stereo not drawn) | 0 | 0 | 1 | 2998
CCCc1cc(C(=O)N2CCN(C(c3ccccc3)c3ccccc3)CC2)no1 | -4 | 1 | 0 | 5879
Cc1ccc(CN=C2NC(=O)C(CC(=O)NCCc3ccccc3)S2)cc1 (stereo not drawn) | -4 | -2 | 0 | 3971
O=C(O)c1cccc(N2C(=O)c3cccnc3C2=O)c1 | -4 | -4 | ? | 23303*
CCOC(=O)CSc1nc2cc(S(=O)(=O)N3CCOCC3)ccc2n1CC | 0 | -3 | -2 | ?
COc1ccc(C2C(C(=O)Nc3cccnc3)=C(C)Nc3nc(-c4cccs4)nn32)cc1 (stereo not drawn) | -2 | -2 | 0 | 21944*
Cc1cccc(C)c1NC(=O)Cn1c(=O)n(CCC(=O)NCc2ccco2)c(=O)c2sccc21 | -3 | -4 | -2 | 20666*
O=C([O-])c1cc(-c2ccccc2)cc(-c2ccccc2)[n+]1CCc1ccc(Cl)cc1 | 8 | -12 | 0 | 4013
CSc1nc(C(C)C)ccc1CNC(=O)CC(C)c1ccccc1 (stereo not drawn) | 17 | 10 | -1 | 3527
Cc1cccc(CN2CCN(CC(=O)N3CCCC3)C2=O)c1 | -1 | 6 | 1 | 8439
CCc1nc2ccc(C(=O)NCCc3c[nH]c4ccccc34)cn2c1N(C=O)CCC(C)C | -1 | -3 | 0 | 3977
COc1ccc(NC(=O)C2CC(c3cc(OC)c(OC)c(OC)c3)=NO2)cc1OC (stereo not drawn) | -2 | 1 | 5 | 21486*
